# PubChem BioAssay (NCI)
# Compounds without any hit were thinned out: in the full panel of roughly 83,000, 20% have a hit.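 Interpretation: 100, growth as untreated; towards 0, rising growth inhibition; 0, no net growth; 0 to -100, cell death. Compounds scoring below 10 were considered active.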 Values without a mark were called inactive. Calls of active or inactive are those of the source.
# System: HOP-62 NSCLC
# Assay: NCI-60 one-dose screen, 48 h (100 = growth as untreated, 0 = no growth, -100 = all killed)
# Settings: 10 µM unless noted
row,SMILES,growth
1,CC(=O)Oc1ccc(CCN2C(=O)CSC2=S)cc1,111%
2,COc1cc(/C=N/n2cnc3oc(-c4ccccc4)cc3c2=N)cc(CN2CCOCC2)c1O,74.2%
3,CCOC(=O)/C=c1\sc2n(c1=O)C1C(NN=2)N(CC)C(=O)N1CC (centres undefined),71.6%
4,CN(C)c1ccc(/C=N/Nc2nc(N/N=C/c3ccc(N(C)C)cc3)nc(N3CCOCC3)n2)cc1,106%
5,COc1cc2oc(-c3cccc(NC(=O)c4cc(NC(=O)[C@H](C)NC(=O)OC(C)(C)C)ccc4C)c3)cc(=O)c2c(OC)c1OC,84.5%
6,CN1CCN(Cc2ccc(NC(=O)c3cncc(C#Cc4cnc5ccc(NC6CCOCC6)nn45)c3)cc2C(F)(F)F)CC1,-0.603% (active)
7,O=C(Nc1ccc(Cl)cc1)Nc1nc2ccc([N+](=O)[O-])cc2s1,-33.5% (active)
8,CCCCCCNC(=O)Oc1ccc(/C(=C(/C)c2ccc(OC)cc2)c2ccc(OCCN3CCCC3)cc2)cc1,88.4%
9,O=c1c2ccccc2nc(COc2ccccc2)n1/N=C/C=C/c1ccccc1,98.6%
10,CCCCCc1ccc(S(=O)(=O)N(C(C)=O)c2cccc(-c3csc(N(CCN4CCN(C)CC4)C(C)=O)n3)c2)cc1,83.5%
11,O=C(NNc1nc2cc(F)c(F)cc2n2cccc12)c1ccncn1,26.8%
12,O=C(CCCCCCN1CC(=O)N2[C@@H](c3cccc(Cl)c3)c3[nH]c4ccccc4c3C[C@H]2C1=O)NO,51.9%
13,O=C(/C=C/c1cn(-c2ccccc2)nc1-c1ccc(Cl)cc1)c1cc2ccccc2oc1=O,82.4%
14,COc1cc(/C=C/C(=O)c2ccc(NC(=O)COc3cccc4cccnc34)cc2)cc(OC)c1OC,114%
15,O=C(Nc1cccc(Cl)c1)Nc1nc2ccc([N+](=O)[O-])cc2s1,-1.84% (active)
16,O=C(NNc1nc2cc(F)cc(F)c2n2cccc12)c1ccncn1,13.1%
17,C[C@H]1[C@H](C)CC[C@]2(COC(=O)c3cccnc3)CC[C@]3(C)C(=CC[C@@H]4[C@@]5(C)CCCNC(C)(C)[C@@H]5CC[C@]43C)[C@H]12,99.8%
18,CN1CCN(c2ccc(NC(=O)Nc3ccc4c(ccn4-c4cccc(C(N)=O)n4)c3)cc2C(F)(F)F)CC1,63.2%
19,COc1ccc(OC)c([C@H]2c3[nH]c4ccccc4c3C[C@H]3C(=O)N(CCCCCCC(=O)NO)CC(=O)N23)c1,85.4%
20,CS(=O)c1nccc(-c2c(-c3ccc(F)c(OCc4ccccc4)c3)nc3sccn23)n1 (centres undefined),103%

row,SMILES,growth
1,CC(=O)NC(C)(C)C(=O)N1CCC[C@H]1C(=O)NC(C)(C)C(=O)N[C@@H](C)C(=O)NC(C)(C)C(=O)N[C@@H](C)C(=O)N[C@@H](CCC(N)=O)C(=O)NC(C)(C)C(=O)N[C@H](C(=O)NC(C)(C)C(=O)NCC(=O)N[C@@H](CC(C)C)C(=O)NC(C)(C)C(=O)N1CCC[C@H]1C(=O)N[C@H](C(=O)NC(C)(C)C(=O)NC(C)(C)C(=O)N[C@@H](CCC(N)=O)C(=O)N[C@@H](CCC(N)=O)C(=O)N[C@H](CO)Cc1ccccc1)C(C)C)C(C)C,60.6% [4.25 µM]
2,C=C(C)[C@@H]1CC[C@]2(C(=O)NCCCN(CCC#N)CCC#N)CC[C@]3(C)[C@H](CC[C@@H]4[C@@]5(C)CCC(=O)C(C)(C)[C@@H]5CC[C@]43C)[C@@H]12,97.9%
3,O=C(CN1C(=O)S/C(=C\c2ccccc2)C1=O)Nc1ccc(C(=O)/C=C/c2cc3ccccc3nc2Cl)cc1,87.6%
4,N#Cc1c(-c2cccs2)cc(-c2cnccn2)nc1SCC(=O)NNC(=S)Nc1ccc(F)cc1,106%
5,CN1CCN(c2nc(-c3cnc4ccccc4n3)cc3ccccc23)CC1,95.9%
6,Cc1cc(O)c(=O)cc2c1C[C@H]1CC(C)(C)/C=C/C[C@]3(C)Oc4cc(=O)c(O)cc(C)c4C[C@H]3C[C@H](O)[C@@]1(C)O2,-12.4% (active)
7,CC(C)=CCC[C@](C)(O)[C@H]1CC[C@]2(C)[C@@H]1CC[C@@H]1[C@@]3(C)CCC(NC(=O)c4ccccc4C(=O)O)C(C)(C)[C@@H]3CC[C@]12C (some centres undefined),104%
8,CN1CCN(c2ccc3c(C(N)=O)c(NC(=O)c4ccc(C(C)(C)C)cc4)sc3c2)CC1,86.6%
9,COc1ccc(-c2nc(SCC(C)C)nc(N/N=C\c3cccc([N+](=O)[O-])c3)c2C#N)cc1,31.3%
10,Cc1cc(F)cc(NS(=O)(=O)c2ccc(-c3cnc(C4CC4)o3)cc2)c1,34.2%
11,C/C(=N\NC(=O)CSc1nc2sc3c(c2c(=O)n1-c1ccccc1)CCC(C)C3)c1ccc(Cl)cc1 (centres undefined),34.5%
12,COc1ccc(NC(=O)[C@H](C)N)cc1C(=O)Nc1cccc(-c2cc(=O)c3c(OC)c(OC)c(OC)cc3o2)c1,67.3%
13,CC[C@H](C)[C@H]1NC(=O)[C@@H]([C@H](O)C(C)C)NC(=O)[C@@H](C)N(C)C(=O)[C@H](C)N(C)C(=O)[C@H](CC(C)C)NC(=O)[C@H](CC(C)C)N(C)C(=O)[C@H](C)N(C)C1=O,-13.3% (active)
14,IP(CCCSc1n(Cc2ccc3ccccc3c2)c(-c2ccccc2)c(-c2ccccc2)[n+]1Cc1ccc2ccccc2c1)(c1ccccc1)(c1ccccc1)c1ccccc1,31.2%
15,N/C(=N\OC(=O)CSc1nc2ccccc2s1)c1ccc(Cl)cc1,88.2%
16,CC(=O)NC(C)(C)C(=O)N[C@@H](C)C(=O)NC(C)(C)C(=O)N[C@@H](C)C(=O)NC(C)(C)C(=O)N[C@@H](C)C(=O)N[C@@H](CCC(N)=O)C(=O)NC(C)(C)C(=O)N[C@H](C(=O)NC(C)(C)C(=O)NCC(=O)N[C@@H](CC(C)C)C(=O)NC(C)(C)C(=O)N1CCC[C@H]1C(=O)N[C@H](C(=O)NC(C)(C)C(=O)NC(C)(C)C(=O)N[C@@H](CCC(N)=O)C(=O)N[C@@H](CCC(N)=O)C(=O)N[C@H](CO)CC1CCCCC1)C(C)C)C(C)C,46.3% [5 µM]
17,CCOC(=O)C1=C(C)Nc2nnc(Nc3ccccc3)n2C1c1ccccc1 (centres undefined),81.8%
18,COc1cc(OC)c(S(N)(=O)=O)cc1C(=O)/C=C/c1ccccc1,24.8%
19,CCOC(=O)/C(F)=C/C1CC1C1CCCCC1 (centres undefined),122%
